Results published in the supplement of paper PMC6522484.
± gives the standard deviation of the averaged measurements.

Experiments:
DLD1 [1] = experiment: cell viability (CellTiter-Glo) relative to plate median (fraction of plate median); higher = more viable cells; settings: 10 µM, treatment time 24 h
Summary of the method: (§1)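 Kinase inhibitor library compounds were added at a final 10 µM for 24 h to colorectal cancer cells in 384-well plates, 24 h after seeding. The cells stably expressed lentiviral TCF/Wnt firefly luciferase reporters. Firefly luciferase and CellTiterGlo luminescence came from parallel plates, and each well was normalised to its plate median (webcellHTS2, additive, untransformed), averaged over two independent replicates.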

HCT116 [2] = experiment: as above; settings: 10 µM; treatment time 24 h; reporter: TCF4/Wnt
Summary of the method: as §1

SW480 [3] = experiment: as above; settings: 10 µM; treatment time 24 h; reporter: 7TFP
Summary of the method: as §1

DLD1 [4] = experiment: TCF/Wnt firefly luciferase reporter signal relative to plate median (fraction of plate median); higher = higher Wnt reporter signal; settings: 10 µM, treatment time 24 h
Summary of the method: as §1

HCT116 [5] = experiment: as above; settings: 10 µM; treatment time 24 h; reporter: TCF4/Wnt
Summary of the method: as §1

SW480 [6] = experiment: as above; settings: 10 µM; treatment time 24 h; reporter: 7TFP
Summary of the method: as §1

DLD1 [7] = experiment: cell viability (CellTiter-Glo) relative to plate median (fraction of plate median); higher = more viable cells; settings: 5 µM; treatment time 24 h; reporter: 7TFP
Summary of the method: (§2)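 Colorectal cancer lines with stably integrated lentiviral TCF/Wnt firefly luciferase reporters received library compounds at a final 5 µM, 24 h after seeding into 384-well plates, for a 24 h exposure. Reported figures are plate-median-normalised firefly luciferase or CellTiterGlo luminescence per well. They average two independent replicates.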

HCT116 [8] = experiment: as above; settings: 5 µM; treatment time 24 h; reporter: TCF4/Wnt
Summary of the method: as §2

SW480 [9] = experiment: as above; settings: 5 µM; treatment time 24 h; reporter: 7TFP
Summary of the method: as §2

DLD1 [10] = experiment: TCF/Wnt firefly luciferase reporter signal relative to plate median (fraction of plate median); higher = higher Wnt reporter signal; settings: 5 µM; treatment time 24 h; reporter: 7TFP
Summary of the method: as §2

SW480 [11] = experiment: as above; settings: 5 µM; treatment time 24 h; reporter: 7TFP
Summary of the method: as §2

Row | Structure (SMILES) | cell viability (DLD1 [1]; reporter: 7TFP) | cell viability (DLD1 [1]; reporter: TCF4/Wnt) | cell viability (HCT116 [2]) | cell viability (SW480 [3]) | TCF/Wnt firefly luciferase reporter signal (DLD1 [4]; reporter: 7TFP) | TCF/Wnt firefly luciferase reporter signal (DLD1 [4]; reporter: TCF4/Wnt) | TCF/Wnt firefly luciferase reporter signal (HCT116 [5]) | TCF/Wnt firefly luciferase reporter signal (SW480 [6]) | cell viability (DLD1 [7]) | cell viability (HCT116 [8]) | cell viability (SW480 [9]) | TCF/Wnt firefly luciferase reporter signal (DLD1 [10]) | TCF/Wnt firefly luciferase reporter signal (SW480 [11])
1 | O=C(Nc1cccc(Cl)c1)Nc1ncc(CCNc2ncnc3ccsc23)s1 | 0.87 ± 0.023 | 0.8545 ± 0.0064 | 0.947 ± 0.03 | 0.922 ± 0.012 | 0.743 ± 0.15 | 0.952 ± 0.029 | 1.45 | 0.82 ± 0.061 |  |  |  |  | 
2 | Cc1cc2c(F)c(Oc3ncnn4cc(OC[C@@H](C)O)c(C)c34)ccc2[nH]1 | 0.958 ± 0.13 | 1.01 ± 0.028 | 1.16 ± 0.014 | 0.942 ± 0.021 | 0.846 ± 0.22 | 1.05 ± 0.13 | 0.961 ± 0.11 | 0.978 ± 0.031 |  |  |  |  | 
3 | O=C(Nc1ccc(OC(F)(F)F)cc1)c1sccc1NCc1ccnc2ccccc12 | 1.01 ± 0.023 | 0.924 ± 0.025 | 1.21 ± 0.035 | 0.971 ± 0.13 | 1.08 ± 0.15 | 0.97 ± 0.085 | 0.842 ± 0.62 | 0.864 ± 0.48 |  |  |  |  | 
4 | Cc1ccc(C(=O)Nc2cccc(C(F)(F)F)c2)cc1Nc1nc(-c2cccnc2)nc2c1cnn2C | 1.07 ± 0.035 | 1.06 | 0.912 ± 0.2 | 1.05 ± 0.042 | 1.36 ± 0.085 | 0.925 ± 0.2 | 1.12 ± 0.099 | 0.952 ± 0.48 |  |  |  |  | 
5 | Cc1ccc(C(=O)Nc2ccc(CN3CCN(C)CC3)c(C(F)(F)F)c2)cc1C#Cc1cnc2cccnn12 | 0.835 ± 0.055 | 0.8 ± 0.0099 | 0.631 ± 0.14 | 1.01 ± 0.16 | 0.285 ± 0.064 | 0.466 ± 0.0028 | 0.292 ± 0.12 | 0.668 ± 0.098 |  |  |  |  | 
6 | FC(F)(F)c1ccc(/C=C/c2nc(COc3ccc(CCCCn4ccnn4)cc3)co2)cc1 [Mubritinib (TAK 165)] | 0.979 ± 0.03 | 0.946 ± 0.09 | 0.771 ± 0.032 | 0.911 ± 0.1 | 1 ± 0.094 | 0.984 ± 0.023 | 0.639 ± 0.23 | 0.816 ± 0.49 |  |  |  |  | 
7 | COc1cc2/c(=N/c3ccc(Br)cc3F)nc[nH]c2cc1OCC1CCN(C)CC1 [Vandetanib (Zactima)] | 0.921 ± 0.18 | 1.08 ± 0.057 | 1.14 ± 0.085 | 1.2 ± 0.035 | 0.9625 ± 0.0035 | 0.773 ± 0.093 | 0.916 ± 0.081 | 1.2 ± 0.092 |  |  |  |  | 
8 | CN1CCN(C2CCN(C(=O)Nc3cc(Oc4ccc(NC(=O)C5(C(=O)Nc6ccc(F)cc6)CC5)c(F)c4)ccn3)CC2)CC1 [Golvatinib (E7050)] | 0.964 ± 0.18 | 0.904 ± 0.011 | 1.07 ± 0.064 | 1.16 ± 0.064 | 0.719 ± 0.03 | 0.728 ± 0.028 | 0.915 ± 0.12 | 1.06 ± 0.12 |  |  |  |  | 
9 | O=c1sn(-c2cccc3ccccc23)c(=O)n1Cc1ccccc1 [Tideglusib] | 1.03 ± 0.081 | 0.9475 ± 0.005 | 1.03 ± 0.067 | 0.946 ± 0.0099 | 1.32 ± 0.035 | 1.17 | 1.285 ± 0.0071 | 1.11 ± 0.064 |  |  |  |  | 
10 | Oc1ccc(-c2nc(-c3ccc(F)cc3)c(-c3ccncc3)[nH]2)cc1 | 1.08 ± 0.064 | 1.04 ± 0.014 | 1.14 ± 0.021 | 0.916 ± 0.013 | 0.747 ± 0.27 | 0.85 ± 0.04 | 1.05 ± 0.035 | 0.792 ± 0.15 |  |  |  |  | 
11 | CNC(=O)c1nn(C)c2c1C(C)(C)Cc1cnc(Nc3ccc(N4CCN(C)CC4)cc3)nc1-2 | 1.02 ± 0.2 | 0.941 ± 0.049 | 0.659 ± 0.18 | 1.14 ± 0.099 | 0.274 ± 0.088 | 0.3665 ± 0.0035 | 0.146 ± 0.022 | 0.845 ± 0.096 |  |  |  |  | 
12 | CO[C@@H](C(=O)N1Cc2[nH]nc(NC(=O)c3ccc(N4CCN(C)CC4)cc3)c2C1)c1ccccc1 | 1.09 ± 0.11 | 1.12 ± 0.071 | 0.823 ± 0.29 | 1.1 ± 0.042 | 1.23 ± 0.064 | 1.41 ± 0.014 | 0.388 ± 0.019 | 0.656 ± 0.083 |  |  |  |  | 
13 | CCc1cccc(CC)c1NC(=O)N1Cc2[nH]nc(NC(=O)c3ccc(N4CCN(C)CC4)cc3)c2C1 | 1.05 ± 0.2 | 1.055 ± 0.0071 | 0.954 ± 0.093 | 1.1 ± 0.078 | 1.26 ± 0.014 | 1.09 ± 0.057 | 0.996 ± 0.19 | 0.794 ± 0.039 |  |  |  |  | 
14 | Nc1nc(N)c2nc(-c3cccc(O)c3)c(-c3cccc(O)c3)nc2n1 | 1.06 ± 0.035 | 1.02 ± 0.029 | 1.22 ± 0.035 | 0.959 ± 0.025 | 1.08 ± 0.071 | 1.17 ± 0.057 | 1.23 ± 0.11 | 1.04 ± 0.14 |  |  |  |  | 
15 | CC1(C)CNc2cc(NC(=O)c3cccnc3NCc3ccncc3)ccc21 [Motesanib Diphosphate] | 1.015 ± 0.0071 | 0.978 ± 0.074 | 1.08 ± 0.021 | 0.8805 ± 0.0021 | 1.14 ± 0.12 | 0.952 ± 0.17 | 1.19 ± 0.19 | 0.971 ± 0.11 |  |  |  |  | 
16 | O=C(Nc1cc(C(F)(F)F)cc(C(F)(F)F)c1)c1cc(Cl)ccc1O | 0.48 ± 0.1 | 0.618 ± 0.011 | 0.303 ± 0.12 | 0.477 ± 0.03 | 0.473 ± 0.11 | 1.47 ± 0.67 | 0.133 ± 0.072 | 0.3675 ± 0.0021 |  |  |  |  | 
17 | Cc1[nH]c(/C=C2\C(=O)Nc3ccccc32)c(C)c1CCC(=O)O | 0.941 ± 0.028 | 0.997 ± 0.061 | 1.08 ± 0.13 | 0.96 ± 0.044 | 1.93 ± 0.38 | 1.26 ± 0.41 | 1.4 ± 0.59 | 1.22 ± 0.16 |  |  |  |  | 
18 | Nc1ccc(C(=O)Nc2cccc(-c3nc(N4CCOCC4)c4oc5ncccc5c4n3)c2)cn1 | 0.832 ± 0.044 | 0.858 ± 0.025 | 0.819 ± 0.049 | 1.004 ± 0.0078 | 0.758 ± 0.033 | 0.654 ± 0.069 | 0.591 ± 0.2 | 0.827 ± 0.4 |  |  |  |  | 
19 | CC1(COc2ccc3c(c2)ncn3-c2ccc3cccc(N4CCC(N)CC4)c3n2)COC1 | 0.975 ± 0.02 | 1.14 ± 0.11 | 0.536 ± 0.13 | 1.02 ± 0.014 | 1.48 ± 0.25 | 1.73 ± 0.064 | 0.288 ± 0.11 | 1.64 ± 0.014 |  |  |  |  | 
20 | CC[N+](C)(C)c1cccc(O)c1 |  |  |  |  |  |  |  |  | 0.956 ± 0.091 | 0.984 ± 0.013 | 0.908 ± 0.041 | 0.92 ± 0.14 | 0.915 ± 0.044
21 | CCC(=O)OC1[C@@H]2CC3=C4CC(=O)O[C@@H](c5ccoc5)[C@]4(C)CCC3[C@@](C)(C2=O)[C@@H](CC(=O)OC)C1(C)C (some centres not stated) |  |  |  |  |  |  |  |  | 0.932 ± 0.087 | 1.03 ± 0.046 | 1 ± 0.027 | 0.969 ± 0.012 | 0.979 ± 0.19
22 | CC1NC(=O)CNC1=O (configuration not stated) [cyclo(alanylglycyl)] |  |  |  |  |  |  |  |  | 0.883 ± 0.05 | 0.918 ± 0.051 | 0.925 ± 0.054 | 0.947 ± 0.012 | 1 ± 0.1
